# Experimental data published in PubChem BioAssay.
# Active and inactive are the calls of the source.
# Tests used:
# [1] = small molecules captured by biotinylated probe aFSTL3 – biochemical, small-molecule microarray, fluorescence 635/667, stem cell growth factor project, primary screen (AID 1064); settings: higher = more signal;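 also: measures binding of the biotinylated anti-FSTL3 antibody to printed compounds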
# [2] = binders from COS7 lysate, DM2A8 probe, primary screen, torsin A project, cell lysate, small-molecule microarray, fluorescence 635/667 (AID 1065); settings: higher = more signal, COS7 lysate expressing mutant human TOR1A
# [3] = small molecules captured by biotinylated probe aFGF2 – biochemical, small-molecule microarray, fluorescence 635/667, stem cell growth factor project, primary screen (AID 1067); settings: higher = more signal;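 also: measures binding of biotinylated aFGF2 protein to printed compounds on slides; z-score merges feature fluorescence and signal-to-noise across triplicate slides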
# [4] = small molecules captured by biotinylated probe aFGF10 – biochemical, small-molecule microarray, fluorescence 635/667, stem cell growth factor project, primary screen (AID 1071); settings: higher = more signal;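 also: score merges 667 nm spot intensity and signal to noise from triplicate slides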
# [5] = biological target: Neurogenic locus notch homolog protein 2 (Homo sapiens) (UniProt Q04721); assay: small molecules binding Notch2 protein – biochemical, small-molecule microarray, 635 nm fluorescence, stem cell growth factors, primary screen (AID 1073); settings: higher = more signal
# [6] = biological target: Pro-neuregulin-1, membrane-bound isoform (Homo sapiens) (UniProt Q02297); assay: small molecules binding neuregulin-1 protein – biochemical, small-molecule microarray, fluorescence 635/667, psychiatric disease protein project, primary screen (AID 1075); settings: NRG1 binding, 635 nm fluorescence, higher = more signal;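 also: score combines 667 nm spot fluorescence with signal to noise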
# [7] = tested on: Neuregulin-1 EGF-like domain; assay: small molecules binding NRG1 EGF domain – biochemical, small-molecule microarray, 635 nm fluorescence, primary screen (AID 1081); settings: higher = more signal;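 also: binding of the protein to compounds printed on small-molecule microarray slides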
# [8] = FRG1 expression reporter modulators in myotubes – cell-based, C2C12 myotubes, firefly/Renilla luciferase, luminescence, FRG1 inhibition for FSHD, primary screen (AID 1084); settings: FRG1 promoter luciferase, higher = more signal, called active from +8 up or from −8 down
# [9] = small molecules captured by biotinylated probe aFST – biochemical, small-molecule microarray, fluorescence 635/667, stem cell growth factor project, primary screen (AID 1086); settings: higher = more signal;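 also: score merges 667 nm fluorescence with signal-to-noise of each printed compound spot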
# [10] = binders of probe aHhip on microarray, primary screen, stem cell growth factor project, biochemical, small-molecule microarray, fluorescence 635/667 (AID 1087); settings: higher = more signal;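 also: score merges spot fluorescence at 667nm with spot signal to noise ratio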
# [11] = tested on: PRMT1 (protein arginine N-methyltransferase 1); assay: small molecules binding arginine methyltransferase PRMT1 – biochemical, small-molecule microarray, 635 nm fluorescence, primary screen (AID 1088); settings: higher = more signal;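 also: binding of Prmt1 protein to compounds spotted on small-molecule microarray slides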
# [12] = growth effects on S. cerevisiae YJM789 – YJM789 clinical isolate, OD600, 24 h, basal, primary screen (AID 1089); settings: higher = more signal, called active from +8 up or from −8 down;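 also: growth of clinical yeast isolate S. cerevisiae YJM 789 seeded 1000 cells per well; test concentration not given here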
# [13] = S. pombe growth modifiers, basal conditions – strain 972, OD600, 24 h, no modulator, primary screen (AID 1090);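 also: basal condition with compound alone and no growth modifier present; test concentration not given here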; settings: S. pombe 972 growth, higher = more signal, called active from +8 up or from −8 down
# [14] = budding yeast growth modifiers under rapamycin – strain BY4716, OD600, 96 h, primary screen (AID 1091); also: test concentration not given here; settings: S. cerevisiae BY4716 + rapamycin, higher = more signal, called active from +8 up or from −8 down
# [15] = biological target: Torsin-1A-interacting protein 2 (Homo sapiens) (UniProt Q8NFQ8); assay: small molecules binding lysate-expressed LULL1 – cell lysate, human LULL1 lysate, 635/667 nm fluorescence, primary screen (AID 1092); settings: small-molecule microarray, hLULL1 lysate binding, 635 nm fluorescence; higher = more signal;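 also: probe is lysate of COS7 cells overexpressing human LULL1; score merges per-feature 667 nm fluorescence with signal-to-noise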
# [16] = optical density change of DRC41 E. coli – strain DRC41, OD650, 24 h, E. coli filamentation project, primary screen (AID 1093);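 also: MC1000 strain lacking acrAB efflux and sulA so SOS filamentation is blocked; test concentration not given here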; settings: E. coli DRC41 growth, higher = more signal, called active from +8 up or from −8 down
# [17] = probe aLefty2 binding to arrayed compounds – biochemical, biotinylated probe, 635/667 nm fluorescence, primary screen (AID 1094); settings: small-molecule microarray, higher = more signal;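 also: score merges spot fluorescence near 667 nm with spot signal-to-noise ratio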
# [18] = tested on: Noggin (protein binding on small-molecule microarray); assay: small molecules binding Noggin protein – biochemical, 635/667 nm fluorescence, primary screen (AID 1095); settings: 635 nm fluorescence, higher = more signal;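 also: score merges 667 nm feature fluorescence with signal to noise over triplicate slides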
# [19] = biological target: Neurogenic locus notch homolog protein 3 (Homo sapiens) (UniProt Q9UM47); assay: small molecules binding NOTCH3 protein – biochemical, 635/667 nm fluorescence, primary screen (AID 1096); settings: small-molecule microarray, 635 nm fluorescence, higher = more signal
# [20] = probe aEGFR binding to arrayed compounds – biochemical, biotinylated probe, 635/667 nm fluorescence, primary screen (AID 1097); settings: small-molecule microarray, higher = more signal;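 also: probe is a biotinylated anti-EGFR antibody binding compounds printed on slides; score combines fluorescence near 667 nm and signal to noise of each spot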
# Chain of Neurogenic locus notch homolog protein 2 (Homo sapiens) (Q04721 whole entry, looked up, canonical isoform): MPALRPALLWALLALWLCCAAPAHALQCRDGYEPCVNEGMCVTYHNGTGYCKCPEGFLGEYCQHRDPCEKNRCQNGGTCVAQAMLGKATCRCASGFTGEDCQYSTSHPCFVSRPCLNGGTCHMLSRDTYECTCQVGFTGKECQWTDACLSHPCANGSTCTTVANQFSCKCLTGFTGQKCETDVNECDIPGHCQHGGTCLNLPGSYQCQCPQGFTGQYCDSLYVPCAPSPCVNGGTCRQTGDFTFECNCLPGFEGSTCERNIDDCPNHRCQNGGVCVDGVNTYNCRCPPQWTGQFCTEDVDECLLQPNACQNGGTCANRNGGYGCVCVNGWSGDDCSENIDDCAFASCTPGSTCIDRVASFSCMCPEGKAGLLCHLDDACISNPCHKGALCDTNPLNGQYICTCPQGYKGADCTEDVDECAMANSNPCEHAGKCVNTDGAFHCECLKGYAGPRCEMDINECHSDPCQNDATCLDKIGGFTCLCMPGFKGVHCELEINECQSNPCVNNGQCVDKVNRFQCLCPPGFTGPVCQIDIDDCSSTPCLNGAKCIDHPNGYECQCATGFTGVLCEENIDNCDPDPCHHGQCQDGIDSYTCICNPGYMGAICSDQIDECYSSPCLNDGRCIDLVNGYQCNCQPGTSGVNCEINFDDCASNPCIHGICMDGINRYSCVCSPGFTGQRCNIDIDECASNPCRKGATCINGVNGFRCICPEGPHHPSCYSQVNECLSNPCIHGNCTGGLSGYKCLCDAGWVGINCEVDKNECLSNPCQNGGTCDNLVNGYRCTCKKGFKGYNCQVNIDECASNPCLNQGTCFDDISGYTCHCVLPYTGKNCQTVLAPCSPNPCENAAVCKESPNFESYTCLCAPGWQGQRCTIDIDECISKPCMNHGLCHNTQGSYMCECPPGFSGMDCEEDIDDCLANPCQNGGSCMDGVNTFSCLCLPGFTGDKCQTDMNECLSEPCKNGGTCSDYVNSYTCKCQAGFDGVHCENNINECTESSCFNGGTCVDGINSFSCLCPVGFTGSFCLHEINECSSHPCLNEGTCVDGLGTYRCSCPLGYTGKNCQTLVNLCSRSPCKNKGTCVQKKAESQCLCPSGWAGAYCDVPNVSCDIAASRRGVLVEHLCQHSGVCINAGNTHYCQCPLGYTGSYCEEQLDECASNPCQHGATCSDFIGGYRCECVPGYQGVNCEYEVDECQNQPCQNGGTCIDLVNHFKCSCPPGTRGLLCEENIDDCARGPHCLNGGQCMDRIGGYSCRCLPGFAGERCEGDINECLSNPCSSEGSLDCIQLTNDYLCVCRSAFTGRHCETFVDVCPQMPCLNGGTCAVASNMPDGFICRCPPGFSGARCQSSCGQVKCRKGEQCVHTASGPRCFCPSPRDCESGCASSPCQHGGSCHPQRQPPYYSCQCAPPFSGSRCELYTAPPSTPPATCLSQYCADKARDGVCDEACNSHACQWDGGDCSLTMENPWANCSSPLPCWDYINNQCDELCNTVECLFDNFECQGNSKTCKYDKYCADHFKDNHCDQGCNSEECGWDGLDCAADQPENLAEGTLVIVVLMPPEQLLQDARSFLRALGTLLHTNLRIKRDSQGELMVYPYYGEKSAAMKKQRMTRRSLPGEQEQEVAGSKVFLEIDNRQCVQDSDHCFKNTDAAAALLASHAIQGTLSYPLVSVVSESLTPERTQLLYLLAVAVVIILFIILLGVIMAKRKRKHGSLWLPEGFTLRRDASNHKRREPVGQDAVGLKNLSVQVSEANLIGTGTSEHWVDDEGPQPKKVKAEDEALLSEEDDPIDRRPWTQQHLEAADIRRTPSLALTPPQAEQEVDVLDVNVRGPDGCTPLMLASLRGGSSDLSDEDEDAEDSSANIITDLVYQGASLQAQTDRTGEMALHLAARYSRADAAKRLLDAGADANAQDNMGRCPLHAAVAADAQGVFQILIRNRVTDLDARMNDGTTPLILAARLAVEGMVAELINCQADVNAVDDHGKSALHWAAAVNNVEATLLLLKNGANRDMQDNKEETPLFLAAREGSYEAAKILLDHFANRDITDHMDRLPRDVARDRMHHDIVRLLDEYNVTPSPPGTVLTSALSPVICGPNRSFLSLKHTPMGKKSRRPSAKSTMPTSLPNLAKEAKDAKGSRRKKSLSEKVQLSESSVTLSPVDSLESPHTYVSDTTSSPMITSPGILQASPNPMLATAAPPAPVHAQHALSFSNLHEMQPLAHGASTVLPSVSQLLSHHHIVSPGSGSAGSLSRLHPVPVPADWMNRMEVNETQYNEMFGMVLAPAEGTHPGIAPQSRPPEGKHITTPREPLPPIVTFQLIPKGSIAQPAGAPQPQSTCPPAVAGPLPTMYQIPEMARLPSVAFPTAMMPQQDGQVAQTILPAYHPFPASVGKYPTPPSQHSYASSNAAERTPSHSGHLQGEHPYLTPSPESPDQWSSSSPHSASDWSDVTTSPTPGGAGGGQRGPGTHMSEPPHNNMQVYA
# Chain of Torsin-1A-interacting protein 2 (Homo sapiens) (Q8NFQ8 whole entry, looked up): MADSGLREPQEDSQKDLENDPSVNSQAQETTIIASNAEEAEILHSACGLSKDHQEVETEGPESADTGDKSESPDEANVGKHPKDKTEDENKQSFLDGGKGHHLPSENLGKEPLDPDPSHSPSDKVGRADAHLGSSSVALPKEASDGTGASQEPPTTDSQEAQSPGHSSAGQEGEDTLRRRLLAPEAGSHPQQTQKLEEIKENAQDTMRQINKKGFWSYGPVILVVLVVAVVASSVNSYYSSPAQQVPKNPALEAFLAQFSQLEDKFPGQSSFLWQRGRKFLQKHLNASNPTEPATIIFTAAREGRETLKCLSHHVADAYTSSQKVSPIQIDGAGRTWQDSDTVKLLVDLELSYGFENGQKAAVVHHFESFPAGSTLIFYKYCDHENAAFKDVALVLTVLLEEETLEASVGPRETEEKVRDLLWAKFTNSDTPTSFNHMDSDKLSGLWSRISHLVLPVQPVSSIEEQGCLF
# Chain of Pro-neuregulin-1, membrane-bound isoform (Homo sapiens) (Q02297 whole entry, looked up, the tested form may be a part, canonical isoform): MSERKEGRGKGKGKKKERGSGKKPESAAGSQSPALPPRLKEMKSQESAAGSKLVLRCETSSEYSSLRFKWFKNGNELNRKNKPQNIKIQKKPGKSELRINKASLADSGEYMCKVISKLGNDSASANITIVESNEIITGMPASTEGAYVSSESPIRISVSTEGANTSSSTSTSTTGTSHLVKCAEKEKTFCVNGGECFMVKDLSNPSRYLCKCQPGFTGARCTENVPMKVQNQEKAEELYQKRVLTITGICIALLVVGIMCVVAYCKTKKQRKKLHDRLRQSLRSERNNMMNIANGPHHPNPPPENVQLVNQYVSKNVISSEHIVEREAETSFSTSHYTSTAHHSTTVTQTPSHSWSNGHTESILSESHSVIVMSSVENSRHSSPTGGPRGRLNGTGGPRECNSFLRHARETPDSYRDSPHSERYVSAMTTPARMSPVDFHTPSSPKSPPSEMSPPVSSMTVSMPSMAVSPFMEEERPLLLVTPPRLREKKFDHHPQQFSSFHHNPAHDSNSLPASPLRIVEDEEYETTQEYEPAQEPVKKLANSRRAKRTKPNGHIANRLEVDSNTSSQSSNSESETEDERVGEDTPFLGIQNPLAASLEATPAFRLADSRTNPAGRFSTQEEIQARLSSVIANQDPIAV
structure (smiles),measurement,setting,value
C[C@@]1([C@@H](NC(=O)c2cccs2)c2ccc(-c3ccccc3)cc2)C[C@H]1C1CCCCC1,composite z-score,[1],-0.11
same,composite z-score,[2],-1.29
same,composite z-score,[3],-0.428
same,composite z-score,[4],-0.376
same,composite z-score,[5],-0.41
same,composite z-score,[6],0.783
same,composite z-score,[7],-0.253
same,z-score,[8],2.66 (inactive)
same,composite z-score,[9],-0.232
same,composite z-score,[10],-0.523
same,composite z-score,[11],-1.61
same,z-score,[12],1.53 (inactive)
same,z-score,[13],-0.584 (inactive)
same,z-score,[14],-0.578 (inactive)
same,composite z-score,[15],2.95
same,z-score,[16],-0.474 (inactive)
same,composite z-score,[17],-0.288
same,composite z-score,[18],-0.786
same,composite z-score,[19],-1.31
same,composite z-score,[20],-0.239
C=CCOC(=O)[C@@H]1[C@H]2C(=O)O[C@H](c3ccccc3)[C@H](c3ccccc3)N2[C@H](c2ccc(OCCOC(=O)[C@@H]3C[C@@H]4C(=O)N[C@@H](CCCCNC(C)=O)C(=O)N4[C@@H]3c3ccc(O)cc3)cc2)[C@@]12C(=O)Nc1ccc(I)cc12,composite z-score,[1],-0.101
same,composite z-score,[2],0.0133
same,composite z-score,[3],-0.0502
same,composite z-score,[4],0.722
same,composite z-score,[5],0.971
same,composite z-score,[6],0.767
same,composite z-score,[7],1.16
same,z-score,[8],0.0976 (inactive)
same,composite z-score,[9],0.4
same,composite z-score,[10],-0.0346
same,composite z-score,[11],1.54
same,z-score,[12],0.0797 (inactive)
same,z-score,[13],0.994 (inactive)
same,z-score,[14],2.96 (inactive)
same,composite z-score,[15],2.15
same,z-score,[16],-0.101 (inactive)
same,composite z-score,[17],-0.0248
same,composite z-score,[18],1.42
same,composite z-score,[19],1.13
same,composite z-score,[20],0.15
COCC(=C=CC[C@@H](O)c1ccccc1OCCO)C[C@@H](O)c1ccccn1,composite z-score,[1],-0.304
same,composite z-score,[2],0.663
same,composite z-score,[3],-0.0775
same,composite z-score,[4],0.159
same,composite z-score,[5],0.12
same,composite z-score,[6],1.21
same,composite z-score,[7],1.2
same,z-score,[8],-0.0964 (inactive)
same,composite z-score,[9],-0.0376
same,composite z-score,[10],0.0156
same,composite z-score,[11],1.29
same,z-score,[12],-0.108 (inactive)
same,z-score,[13],-1.4 (inactive)
same,z-score,[14],-0.856 (inactive)
same,composite z-score,[15],2.97
same,z-score,[16],-0.224 (inactive)
same,composite z-score,[17],-0.0825
same,composite z-score,[18],0.416
same,composite z-score,[19],0.88
same,composite z-score,[20],-0.0512
NC(=O)[C@@H]1[C@H]2C(=O)O[C@H](c3ccccc3)[C@H](c3ccccc3)N2[C@H](c2ccccc2OCCO)[C@@]12C(=O)Nc1ccc(C#CCCO)cc12,composite z-score,[1],-0.159
same,composite z-score,[2],0.45
same,composite z-score,[3],-0.0502
same,composite z-score,[4],-0.0477
same,composite z-score,[5],0.0307
same,composite z-score,[6],0.352
same,composite z-score,[7],0.0434
same,z-score,[8],0.7 (inactive)
same,composite z-score,[9],-0.0579
same,composite z-score,[10],-0.236
same,composite z-score,[11],-0.155
same,z-score,[12],0.566 (inactive)
same,z-score,[13],-0.145 (inactive)
same,z-score,[14],2.38 (inactive)
same,composite z-score,[15],0.417
same,z-score,[16],0.973 (inactive)
same,composite z-score,[17],-0.143
same,composite z-score,[18],-0.209
same,composite z-score,[19],-0.196
same,composite z-score,[20],-0.131
O=c1c2ccc(Br)cc2nc(-c2ccccc2)n1Cc1cccc(O)c1,composite z-score,[1],0.255
same,composite z-score,[2],2.81
same,composite z-score,[3],-0.0774
same,composite z-score,[4],0.556
same,composite z-score,[5],0.701
same,composite z-score,[6],1.81
same,composite z-score,[7],1.12
same,z-score,[8],4.59 (inactive)
same,composite z-score,[9],0.831
same,composite z-score,[10],-0.181
same,composite z-score,[11],0.529
same,z-score,[12],-1.52 (inactive)
same,z-score,[13],-2.91 (inactive)
same,z-score,[14],-0.511 (inactive)
same,composite z-score,[15],1.86
same,z-score,[16],1.38 (inactive)
same,composite z-score,[17],-0.0614
same,composite z-score,[18],-0.0706
same,composite z-score,[19],0.343
same,composite z-score,[20],-0.0721
C=CCOC(=O)[C@@H]1[C@H]2C(=O)O[C@H](c3ccccc3)[C@H](c3ccccc3)N2[C@H](c2ccc(OCCOC(=O)[C@@H]3C[C@@H]4C(=O)N5CCC[C@H]5C(=O)N4[C@@H]3c3cccc(OCCO)c3)cc2)[C@@]12C(=O)Nc1ccc(I)cc12,composite z-score,[1],-0.396
same,composite z-score,[2],0.313
same,composite z-score,[3],-0.0927
same,composite z-score,[4],0.0951
same,composite z-score,[5],0.115
same,composite z-score,[6],0.311
same,composite z-score,[7],1.17
same,z-score,[8],0.184 (inactive)
same,composite z-score,[9],0.252
same,composite z-score,[10],-0.236
same,composite z-score,[11],1.55
same,z-score,[12],0.581 (inactive)
same,z-score,[13],1.05 (inactive)
same,z-score,[14],2.18 (inactive)
same,composite z-score,[15],2.49
same,z-score,[16],0.949 (inactive)
same,composite z-score,[17],-0.0756
same,composite z-score,[18],1.9
same,composite z-score,[19],1.11
same,composite z-score,[20],-0.0387
COCCOC(=O)N1C(=O)[C@@]2(c3cc(C#Cc4ccc(OC)cc4)ccc31)[C@H](C(=O)N1CCc3cc(OC)c(OC)cc3C1)[C@H]1C(=O)O[C@H](c3ccccc3)[C@H](c3ccccc3)N1[C@@H]2c1ccc(O)cc1,composite z-score,[1],-0.285
same,composite z-score,[2],0.613
same,composite z-score,[3],-0.129
same,composite z-score,[4],0.64
same,composite z-score,[5],1.47
same,composite z-score,[6],1.17
same,composite z-score,[7],1.19
same,z-score,[8],0.707 (inactive)
same,composite z-score,[9],-0.0689
same,composite z-score,[10],-0.297
same,composite z-score,[11],1.55
same,z-score,[12],1.99 (inactive)
same,z-score,[13],1.71 (inactive)
same,z-score,[14],2.29 (inactive)
same,composite z-score,[15],2
same,z-score,[16],1.12 (inactive)
same,composite z-score,[17],-0.23
same,composite z-score,[18],0.614
same,composite z-score,[19],1.14
same,composite z-score,[20],-0.0197
C=CCNC(=O)[C@H]1[C@@H]2C(=O)O[C@@H](c3ccccc3)[C@@H](c3ccccc3)N2[C@@H](c2ccc(O)cc2)[C@]12C(=O)N(C(=O)OCCOC)c1ccc(C#CC3(O)CCCCCC3)cc12,composite z-score,[1],0.228
same,composite z-score,[2],0.494
same,composite z-score,[3],0.0789
same,composite z-score,[4],0.875
same,composite z-score,[5],0.793
same,composite z-score,[6],1.2
same,composite z-score,[7],1.27
same,z-score,[8],0.168 (inactive)
same,composite z-score,[9],0.229
same,composite z-score,[10],0.142
same,composite z-score,[11],1.55
same,z-score,[12],0.729 (inactive)
same,z-score,[13],-0.932 (inactive)
same,z-score,[14],0.943 (inactive)
same,composite z-score,[15],2.45
same,z-score,[16],1.87 (inactive)
same,composite z-score,[17],0.0026
same,composite z-score,[18],0.147
same,composite z-score,[19],0.838
same,composite z-score,[20],0.0638
COC(=O)[C@]1(Cc2ccccc2CN=[N+]=[N-])N=C(c2ccc(OCCCO)cc2)O[C@@H]1c1ccccc1,composite z-score,[1],0.774
same,composite z-score,[2],-0.556
same,composite z-score,[3],-0.137
same,composite z-score,[4],-1.27
same,composite z-score,[5],-1.24
same,composite z-score,[6],0.4
same,composite z-score,[7],-0.45
same,z-score,[8],-2.44 (inactive)
same,composite z-score,[9],-0.0581
same,composite z-score,[10],-0.174
same,composite z-score,[11],-0.985
same,z-score,[12],0.697 (inactive)
same,z-score,[13],-1.55 (inactive)
same,z-score,[14],35.3 (active)
same,composite z-score,[15],0.475
same,z-score,[16],0.437 (inactive)
same,composite z-score,[17],0.17
same,composite z-score,[18],-0.586
same,composite z-score,[19],-0.601
same,composite z-score,[20],-0.257
